# Assay results taken from PubChem BioAssay AID1650 (Southern Research Specialized Biocontainment Screening …, 2009).
# Results with a measured potency or affinity are listed apart. Active and inactive are the calls of the source. The rule behind the calls is not given here.
# Experiment: mammalian cell viability reduction – secondary assay, cytotoxicity control for West Nile virus antiviral project, dose response (AID 1650)
row,SMILES,outcome
1,CCN(CC)CCNC(=O)c1ccc(NC(=O)C2CCN(c3ncnc4sc(C)c(C)c34)CC2)cc1,inactive
2,CN(C)CCN(C)Cc1ccccc1Sc1cccc2ccccc12,inactive
3,CN1CCN(NC(=O)c2cc(-c3ccc(Br)s3)nc3ccccc23)CC1,inactive
4,O=C(CN1C(=O)/C(=C\c2cccc(Cl)c2)Sc2ccccc21)NCCCN1CCOCC1,inactive
5,CCOc1ccc(C(=O)CCC(=O)O)cc1,inactive
6,COc1ccc(C2c3[nH]c4ccccc4c3CCN2C(=O)c2cc3ncccn3n2)c(F)c1 (stereo not drawn),inactive
7,CCOc1ccc(NC(=O)Cn2c(=O)n(CCCC(=O)NC3CCN(Cc4ccccc4)CC3)c(=O)c3ccccc32)cc1,inactive
8,COc1cc2c(O)c3c(c(-c4ccc5c(c4)OCO5)c2cc1OC)C(=O)OC3,inactive
9,CCOc1c2ccoc2nc2c(OC)c(OC)ccc12,inactive
10,FC(F)(F)c1nnc(-c2ccccc2)nc1Sc1ccc(Cl)cc1,inactive
11,CCN(CCCNC(=O)c1cc2c(-c3cccc(OC)c3)nn(C)c2s1)Cc1ccccc1,inactive
12,CC/C(=C(\c1ccc(O)cc1)c1ccc(OCCN(C)C)cc1)c1ccccc1,inactive
13,CCOC(=O)c1c(NC(=O)CN(C)C2CCN(C)CC2)sc(C(=O)Nc2ccccc2)c1C,inactive
14,COc1cc(NC(=O)c2cc([N+](=O)[O-])ccc2Br)ccc1NC(=O)c1ccco1,inactive
15,O=C(CCN1C(=O)/C(=C/c2ccccc2F)SC1=S)NCCc1ccc(O)cc1,inactive
16,Cc1cccc(OCC(O)Cn2c(=N)n(CCN3CCCCC3)c3ccccc32)c1 (stereo not drawn),inactive
17,COc1ccccc1NC(=O)N1CCn2c(nc3ccccc32)C1,inactive
18,O=C(CCN1C(=O)/C(=C/c2ccc(F)cc2)SC1=S)NCCc1ccc(O)cc1,inactive
19,O=C(CNC(=S)N(Cc1ccccc1F)C1CCCCC1)NCC1CCCO1 (stereo not drawn),inactive
20,CCN(CC)S(=O)(=O)c1ccc(NC(=O)CSc2nnc(-c3cccc(OC)c3)n2C)cc1,inactive
21,CCOC(=O)N1CCC2(CC1)C(C#N)=C(N)OC1=C2C(=O)CCC1,inactive
22,COc1ccc(-n2c(=S)[nH]c3cc(C(=O)NCc4cccnc4)ccc3c2=O)c(OC)c1,inactive

row,SMILES,outcome
1,COc1cc(C(=O)/C=C/c2cccnc2)ccc1O,inactive
2,Cc1oc(-c2ccccc2Cl)[n+]([O-])c1C,inactive
3,CCN1CCN(CCCNC(=O)c2ccc3c(Cl)c4c(nc3c2)CCCC4)CC1,inactive
4,O=C(CSCc1ccc(Cl)cc1)Nc1ccc2c(c1)OCCO2,inactive
5,COc1ccc(-c2csc(N(CCCN(C)C)C(=O)c3ccccc3Cl)n2)cc1,inactive
6,CCCCCCCCCc1nc2sc3c(c2c(=O)n1NC(=O)c1ccc([N+](=O)[O-])cc1)CC(C)(C)OC3,inactive
7,Cc1ccc(-n2c(O)c(C=Nc3ccc4c(c3)OCO4)c3ccccc3c2=O)cc1C,inactive
8,CC(=O)OCC1O[C@@H](O[C@@H]2C[C@H]3C(C)(C)[C@H](OC(C)=O)CC[C@]3(C)[C@H]3CC[C@]45C[C@]4(CC[C@H]5[C@@H](C)C[C@@H](O)[C@H](O)C(C)(C)O)[C@@]32C)[C@H](O)[C@@H](O)[C@@H]1O (stereo partly drawn),inactive
9,Cc1ccc(-c2nc3ccccc3s2)cc1NC(=S)NC(=O)c1cccc2ccccc12,inactive
10,CCN1CCN(CCCNC(=O)c2cc3c(s2)-c2ccccc2OC3)CC1,inactive
11,COC(=O)c1c(NC(=O)CCS(=O)(=O)c2ccccc2)sc2c1CCN(C)C2,inactive
12,O=C1c2ccccc2C2=Nc3ccccc3SC(c3ccc(Cl)cc3)C12 (stereo not drawn),inactive
13,CCOc1ccc(-c2cc(C(=O)NCCCN3CCCC3)c3ccccc3n2)cc1,inactive
14,COc1ccc(-c2cc(C(=O)c3c(N)n(C)c(=O)n(C)c3=O)c3ccccc3n2)cc1OC,inactive
15,O=C(Oc1ccccc1)c1ccc(-n2cnnn2)cc1,inactive
16,CCN(CC)CCNC(=O)c1ccc(NC(=O)/C=C/c2ccc3ccccc3n2)cc1,inactive
17,COCCN1CCCC(CNCc2cn(C)nc2-c2ccc(Oc3ccccc3)cc2)C1 (stereo not drawn),inactive
18,CN(C)CCNC=C(C(=O)Nc1ccc(Cl)cc1Cl)C(=O)Nc1ccc(Cl)cc1Cl,inactive
19,CN1CCN(C(=O)CCN2C(=O)/C(=C\c3ccc(Cl)cc3Cl)SC2=S)CC1,inactive
20,Cc1cc(C)cc(SCc2noc(C(=O)NCCCN3CCOCC3)c2C(=O)NCCCN2CCOCC2)c1,inactive
21,CCOc1ccc2nc(N3CCCC(C(=O)NCCCN4CC(C)CC(C)C4)C3)sc2c1 (stereo not drawn),inactive
